In PubChem BioAssay (Tox21):
Records with an inconclusive call do not appear. Calls of active or inactive are those of the source. Unless noted, the call rests on the fitted dose curve; in most records, active means well fitted curve in the direction sought with a large enough effect in the repeat runs; inconclusive means weak or mixed curves; inactive means no such curve, though single readings can be large; an effect the other way counts as inactive or inconclusive.

How the values were obtained:
[1] = qHTS assay to identify small molecule antagonists of the vitamin D receptor (VDR) signaling pathway - cell viability counter screen (AID 743225); further: nearly all actives have a fitted effect of over 50% in size
Procedure, shortened: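 Compounds were pinned onto VDR-bla HEK 293T cells together with 1-alpha,25-dihydroxyvitamin D3 at 3 nM final. After 16 h at 37C and 5% CO2 plus the reporter readout, cell viability was measured by CellTiter-Glo luminescence (30 min, room temperature).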

[2] = qHTS assay to identify small molecule agonists of the NFkB signaling pathway (AID 1159509; active means well fitted curve in the direction sought with a large enough effect in the signal ratio in the repeat runs, not every such curve was filed as active; the % refers to the signal ratio; further: series mostly up to about 61 µM)
Procedure, shortened: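 NFkB-bla ME-180 cells with a beta-lactamase reporter under an NF-kB response element were plated overnight, treated with compounds in DMSO for 5 hr at 37 C, then loaded with FRET substrate for 1.5 hr at room temperature.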

[3] = qHTS assay to identify small molecule agonists of the NFkB signaling pathway - cell viability counter screen (AID 1159515; calls by dose curve; further: series mostly up to about 61 µM; nearly all actives have a fitted effect of over 55% in size)
Procedure, shortened: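 Luminescence from CellTiter-Glo (30 min, room temperature) gives viability, measured in the same wells as the beta-lactamase reporter read. Cells were NFkB-bla ME-180, 2,000 per well, treated 5 hr with compounds.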

[4] = qHTS assay to identify small molecule agonists of the endoplasmic reticulum stress response signaling pathway (AID 1159516; active means well fitted activation curve with a large enough effect in the signal ratio in the repeat runs, not every such curve was filed as active; the % refers to the signal ratio)
Procedure, shortened: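 Read-out is beta-lactamase cleavage of a FRET substrate (405 nm excitation; 460 and 530 nm emissions) in ESRE-bla HeLa cells after a 5 hr compound exposure at 37 C. Substrate incubation ran 2 hr at room temperature.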

[5] = qHTS assay to identify small molecule agonists of the endoplasmic reticulum stress response signaling pathway - cell viability counter screen (AID 1159517; calls by dose curve;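 further: HeLa cells carrying an ER stress response element beta-lactamase reporter; series mostly up to about 61 µM; nearly all actives have a fitted effect of over 50% in size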)
Procedure, shortened: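 Cells, HeLa ESRE-bla; density, 1,500/well; dosing, 5 hr at 37 C, 5% CO2; readout, CellTiter-Glo luminescence after 30 min RT.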

[6] = qHTS assay to identify small molecule antagonists of the retinoid-related orphan receptor gamma (ROR-gamma) signaling pathway - cell viability counter screen (AID 1159520); further: nearly all actives have a fitted effect of over 50% in size
Procedure, shortened: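 Cytotoxicity was read from cellular ATP (CellTiter-Glo luminescence) after 16 hr at 37 C with 1 uM doxycycline induction. The inducer was added 2 hr after compound transfer to Tet-on ROR gamma CHO cells.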

[7] = biological target: Nuclear receptor ROR-gamma (Homo sapiens) (UniProt P51449); assay: qHTS assay to identify small molecule antagonists of the retinoid-related orphan receptor gamma (ROR-gamma) signaling pathway (AID 1159521;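 further: CHO cells with doxycycline inducible ROR-gamma driving an RORE luciferase reporter; top concentration of the series differs between compounds; nearly all actives have a fitted effect of over 50% in size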)
Procedure, shortened: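 Test compounds were applied to Tet-on RORγ CHO cells 2 h ahead of doxycycline hyclate (1 uM final). Luciferase reporter activity was quantified by luminescence after 16 h at 37 C and 5% CO2.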

[8] = qHTS assay to identify small molecule agonists of the AP-1 signaling pathway - cell viability counter screen (AID 1159525; calls by dose curve; further: nearly all actives have a fitted effect of over 55% in size)
Procedure, shortened: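 Luminescent ATP readout (Cell Titer Glo, 30 min RT), normalised to DMSO and tetra n-octyl ammonium bromide controls. Cells were ME-180 AP-1-bla in 0.5% dialyzed FBS Opti-MEM, with a 5 h, 37 °C compound exposure.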

[9] = qHTS assay to identify small molecule agonists of the AP-1 signaling pathway (AID 1159526; calls by dose curve)
[10] = biological target: Retinoic acid receptor RXR-alpha (Homo sapiens) (UniProt P19793); assay: qHTS assay to identify small molecule agonists of the RXR signaling pathway (AID 1159527; calls by dose curve; further: nearly all actives have a fitted effect of over 35% in size; further: potency means the concentration at half of the fitted maximal effect)
Procedure, shortened: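 Using 9-cis retinoic acid as the reference agonist, chemicals were tested in HEK 293T cells […] for 16 hr; substrate loading lasted 2 hr at room temperature.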

[11] = qHTS assay to identify small molecule agonists of the RXR signaling pathway - cell viability counter screen (AID 1159529)
Procedure, shortened: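 Compounds dissolved in DMSO were pinned onto HEK 293T cells carrying a beta-lactamase reporter under RXR-alpha control and incubated 16 hr. Cytotoxicity was then quantified by CellTiter-Glo luminescence.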

[12] = qHTS assay to identify small molecule antagonists of the retinoid acid receptor (RAR) signaling pathway - cell viability counter screen (AID 1159551); further: nearly all actives have a fitted effect of over 35% in size
Procedure, shortened: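 Luminescent ATP quantitation (CellTiter-Glo) gave cell viability in C3RL4 cells exposed to test chemicals for 6 h at 37 C alongside 1 uM final retinol.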

[13] = qHTS assay to identify small molecule antagonists of the retinoic acid receptor (RAR) signaling pathway (AID 1159552; further: nearly all actives have a fitted effect of over 50% in size)
Procedure, shortened: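 Test chemicals and DMSO controls were pin-transferred onto C3RL4 cells a day after seeding; retinol (1 uM final) followed at once. Luminescent reporter output was quantified after 6 hr of co-incubation and 30 min with detection reagent.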

[14] = qHTS assay to identify small molecule agonists of the retinoic acid receptor (RAR) signaling pathway (AID 1159553)
Procedure, shortened: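 Luminescence from a RARE-driven luciferase reporter in C3RL4 cells served as the read-out, measured after 30 min with detection reagent at room temperature. Compounds in DMSO were applied for 6 hr at 37 C following overnight seeding.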

Measured: Potency

Sequence of Retinoic acid receptor RXR-alpha (Homo sapiens) (P19793 whole entry, looked up): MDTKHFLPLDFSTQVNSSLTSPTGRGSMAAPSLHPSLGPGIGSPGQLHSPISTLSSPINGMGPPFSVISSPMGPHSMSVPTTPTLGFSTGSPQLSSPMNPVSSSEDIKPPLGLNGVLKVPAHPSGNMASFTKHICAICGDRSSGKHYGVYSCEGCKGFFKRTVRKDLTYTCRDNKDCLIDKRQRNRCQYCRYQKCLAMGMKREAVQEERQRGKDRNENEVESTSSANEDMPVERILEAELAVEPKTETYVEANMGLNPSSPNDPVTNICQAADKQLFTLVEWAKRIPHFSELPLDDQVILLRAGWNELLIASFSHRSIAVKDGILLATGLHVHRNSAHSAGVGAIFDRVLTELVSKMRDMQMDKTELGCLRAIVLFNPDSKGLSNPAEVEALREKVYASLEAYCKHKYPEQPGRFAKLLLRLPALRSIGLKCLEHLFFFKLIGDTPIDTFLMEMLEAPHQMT

C[C@]12C=CC(=O)C=C1CC[C@@H]1[C@@H]2CC[C@@]2(C)[C@H]1CC[C@]2(C)O
not listed: [14]
inactive: all other assays above

O=C(O)C(F)(F)C(F)(F)C(F)(F)C(F)(F)C(F)(F)C(F)(F)F
not listed: [13] | [14]
inactive: all other assays above

CCOC(=O)COc1ccc(Cl)cc1Cl
not listed: [14]
inactive: all other assays above

c1ccc2c(c1)CCNC2
not listed: [14]
inactive: all other assays above

O=C(Cl)c1ccccc1
not listed: [14]
inactive: all other assays above

Oc1ccc(Cc2ccc(O)cc2)cc1
not listed: [14]
inactive: all other assays above

CCOC(=O)C(Cl)Cc1cc(-n2nc(C)n(C(F)F)c2=O)c(F)cc1Cl (stereo not given)
not listed: [13]
inactive: all other assays above

CCCCCCC1CCOC1=O (stereo not given)
not listed: [14]
inactive: all other assays above

OP(O)c1ccccc1
not listed: [14]
inactive: all other assays above

O=C(Cl)CCl
not listed: [14]
inactive: all other assays above

CC[C@H](O)C(C[C@H](C)N(C)C)(c1ccccc1)c1ccccc1
not listed: [14]
inactive: all other assays above

CCC(C)(C#N)N=NC(C)(C#N)CC (stereo not given)
not listed: [14]
inactive: all other assays above

C#CCOC(=O)/C=C(C)/C=C/CC(C)CCCC(C)C (stereo not given)
active: [10] 49 µM
not listed: [13] | [14]
inactive: all other assays above

O=[N+]([O-])CCO
not listed: [1] | [13]
inactive: all other assays above

C(COCC1CO1)OCC1CO1 (stereo not given)
not listed: [14]
inactive: all other assays above

Oc1ccc2c3c1O[C@H]1[C@@H](O)C=C[C@H]4[C@@H](C2)NCC[C@@]341
not listed: [13]
inactive: all other assays above

CCCC(C)C1(CC)C(=O)N=C(S)NC1=O (stereo not given)
not listed: [14]
inactive: all other assays above

CCCOC(=O)c1cncn1C(C)c1ccccc1 (stereo not given)
not listed: [14]
inactive: all other assays above

C=CCC1(C(C)CC)C(=O)NC(=O)NC1=O (stereo not given)
not listed: [14]
inactive: all other assays above

CCOC1Oc2ccc(OS(C)(=O)=O)cc2C1(C)C (stereo not given)
not listed: [14]
inactive: all other assays above

O=C1CCCCC1Cl (stereo not given)
not listed: [7]
inactive: all other assays above
